Drawing on ChEMBL document CHEMBL1157539, “Thousands of chemical starting points for antimalarial lead identification” (Nature, 2010), this text covers Inhibition for 40 compounds.

One may read the Inhibition as how much of the control response was suppressed. Low readings indicate a response near the control, high ones a response far below the control.

The assay deals with Plasmodium falciparum. Kind of assay: GSK_TCMDC: Inhibition of Plasmodium falciparum 3D7 in whole red blood cells, using parasite LDH activity as an index of growth. Test compounds present at 2uM. It counts as functional.
`Cc1cccc2nc(-c3cccc(-c4ccc(NC(=O)c5ccncc5)cc4)c3)[nH]c12` displayed an Inhibition of 98%.
The value for `NC(=O)c1cccc(C(=O)Nc2cccc(-c3ccc(-c4nc5ccccc5[nH]4)s3)c2)c1` was 95%; that for `CC(C)COc1ccc(Cl)cc1Cc1nc(-c2nc3ccc(N4CCN(C)CC4)nc3[nH]2)cs1.Cl` was 99%.
In the case of `COc1ccc(CC(=O)NC(CCN2CCC3(CCc4ccccc43)CC2)c2ccc(Cl)c(Cl)c2)cc1` (stereo not given), the Inhibition is given as 90%.
Compound `COc1c(C2CCN(CCCCNC(=O)c3ccc(-c4ccc(C#N)cc4)nc3)CC2)ccc2c1CCCC2` registered an Inhibition of 95%.
Compound `Cc1noc(C)c1C(=O)N1CCCC(c2[nH]c3c(C)cccc3c2-c2ccncc2)C1.Cl` (stereo not given) displayed an Inhibition of 100%.
`Cc1cc(N2CCCC2)nc(Nc2ccc(NC(=O)CC(C)C)cc2)n1`: the Inhibition was found to be 95%.
The compound `Cc1ccc(S(=O)(=O)n2cc(-c3ccnc(N)c3)c3cc(Br)cnc32)cc1` gave an Inhibition of 98%.
Compound `Cc1ccc(O)c(-c2cc(C(=O)Nc3ccc(S(=O)(=O)N4CCCCCC4)cc3)[nH]n2)c1` yielded an Inhibition of 100%.
Under `CC1(C)CCC(C)(C)c2c1ccc(C1CCN(CCCCNC(=O)c3ccc(-c4ccc(C#N)cc4)cc3)CC1)c2OCC(N)=O` stands 100%.
For `O=C(Nc1cccc(-c2cccc(-c3nc4ccccc4[nH]3)c2)c1)c1ccncc1`, the Inhibition came to 99%.
Consider `Cc1[nH]c(C)c(-c2ccc(-c3ccc(C(F)(F)F)cc3C(F)(F)F)nc2)c(=O)c1Br`, for which the Inhibition is 97%.
The value for `CC(O)C1CCCCN1C(=O)c1ccc(-c2ccc(-c3nc4ccccc4[nH]3)s2)cc1` (stereo not given) was 100%; that for `O=C(Nc1nc2cc(S(=O)(=O)NCCc3ccc(F)cc3)ccc2n1CCCn1ccnc1)c1ccc(Cl)cc1.O=C(O)C(F)(F)F` was 100%; that for `CC(C)(C)c1ccc(NC(=O)c2cccc(CN3CCN(Cc4cccc(O)c4)CC3)c2)cc1.O=C(O)C(F)(F)F` was 92%.
Under `Cl.Nc1ncnc2occ(-c3ccc(NC(=O)Nc4cc(C(F)(F)F)ccc4F)cc3)c12` [GW770249A] stands 99%; under `Cc1cc(NC(=O)NCCN2CCC(NC(=O)c3ccc(F)cc3)CC2)c2ccccc2n1`, 99%; under `CN1CCN(Cc2ccc(-c3ccc4c(Nc5ccc(Cl)cc5F)ccnc4c3)o2)CC1`, 100%.
The compound `COc1ccc(CN2CCC(N3CCc4cc(NC(=O)c5cc(C)on5)ccc43)C2)cc1Cl` (stereo not given) showed an Inhibition of 94%.
Compound `COc1ccc2c(c1)CCCC2NCCCCNC(=O)c1ccc(NC(=O)c2ccc(Cl)cc2)cc1` (stereo not given) yielded an Inhibition of 100%.
The compound `COc1ccc2c(c1)ncn2-c1cc(OCc2ccncc2Br)c(C(N)=O)s1` showed an Inhibition of 95%.
The value for `CC1(C)[C@H]2CC[C@@H](CNc3nc(NCCc4c[nH]cn4)nc(NCc4cc(F)ccc4F)n3)[C@@H]1C2` was 100%; that for `Cc1ccc(Nc2nccc(NCC(O)c3cccc(C)c3)n2)cc1` (stereo not given) was 90%; that for `COc1cc(Cc2cnc(N)nc2N)cc(CC(C)O)c1O` (stereo not given) was 93%.
Under `COc1ccc(-c2cc(C(=O)N[C@@H](CC3CCCCC3)C(=O)NC3CCCc4ccccc43)ccc2O)cc1` (stereo not given in full) stands 98%.
With `Oc1cccc(Nc2nc(NCc3ccco3)c3ccccc3n2)c1`, the Inhibition is on record as 100%.
Under `COc1ccc2c(NN=Cc3ccc(N(C)C)cc3)ccnc2c1` stands 100%; under `Cc1cc(N)c2cc(NC(=O)c3ccc4ccccc4c3)ccc2n1.Cl`, 100%.
Consider `CC(C)C[C@H]1C(=O)N[C@H](C2Cc3ccccc3C2)C(=O)N1[C@@H](C(=O)Nc1ccccc1OCc1ccccc1)c1ccc(F)cc1F`, for which the Inhibition is 90%.
The value for `Cl.N=C(NCCc1ccccc1Cl)c1ccc2ccccc2c1` was 88%.
Turning to `CCCC(C(CC1CCC(C)CC1)C(=O)NC(CCCNc1ncccn1)C(=O)Nc1nccs1)N(O)C=O` (stereo not given), the Inhibition is 98%.
The compound `CC(CN(C)C)C(=O)Nc1cccc(-c2cccc(-c3nc4ccccc4[nH]3)c2)c1` (stereo not given) had an Inhibition of 94%.
As for `Cn1cncc1C(=O)Nc1cccc(-c2ccc(-c3nc4ccccc4[nH]3)s2)c1`, the Inhibition turned out to be 100%.
Compound `O=C(Nc1cccnc1)c1ccc(-c2cc3ccncc3cc2OC2CCNCC2)s1` displayed an Inhibition of 97%.
The value for `Cc1nc(-c2cccc(Nc3nccc(NCC(O)c4cccc(F)c4)n3)c2)cs1` (stereo not given) was 98%; that for `COc1ccccc1NC(=O)NC1CCN(CCCCCNC(=O)/C=C/c2ccc(Cl)c(Cl)c2)CC1` was 100%.
Take `O=C(/C=C/c1ccc(Cl)c(Cl)c1)N1CCC(CN2CCC(c3c[nH]c4cnccc34)CC2)CC1`: the Inhibition is 100%.
Under `C[C@H]1CN(Cc2cccc(-c3cc(CNC(=O)c4cccc(CN5CCN(C/C=C/c6ccccc6)CC5)c4)ccc3F)c2)CCN1.O=C(O)C(F)(F)F` stands 98%; under `CC(C)Oc1cc2c(cc1NS(=O)(=O)c1ccc(-c3ccc(Cl)cc3)cc1F)CCN(C)CC2.Cl`, 88%.
The value for `O=C(NCCc1ccccc1F)c1cc(Br)cc(N2CCN(c3ccncc3)CC2)c1.O=C(O)C(F)(F)F` was 97%.
